Assay [1] can be described thus: small molecules captured by biotinylated probe aFSTL3 – biochemical, small-molecule microarray, fluorescence 635/667, stem cell growth factor project, primary screen (AID 1064).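 Further: measures binding of the biotinylated anti-FSTL3 antibody to printed compounds.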 The conditions noted are these: higher = more signal.
Assay [2] is described as follows: binders from COS7 lysate, DM2A8 probe, primary screen, torsin A project, cell lysate, small-molecule microarray, fluorescence 635/667 (AID 1065). The conditions noted are these: higher = more signal, COS7 lysate expressing mutant human TOR1A.
Assay [3] in a line: small molecules captured by biotinylated probe aFGF2 – biochemical, small-molecule microarray, fluorescence 635/667, stem cell growth factor project, primary screen (AID 1067).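 Further: measures binding of biotinylated aFGF2 protein to printed compounds on slides; z-score merges feature fluorescence and signal-to-noise across triplicate slides.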 The conditions noted are these: higher = more signal.
Assay [4] can be described thus: small molecules captured by biotinylated probe aFGF10 – biochemical, small-molecule microarray, fluorescence 635/667, stem cell growth factor project, primary screen (AID 1071).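 Further: score merges 667 nm spot intensity and signal to noise from triplicate slides.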 The settings on record: higher = more signal.
Assay [5] concerns the target Neurogenic locus notch homolog protein 2 (Homo sapiens) (UniProt Q04721). Kind of assay: small molecules binding Notch2 protein – biochemical, small-molecule microarray, 635 nm fluorescence, stem cell growth factors, primary screen (AID 1073). The conditions noted are these: higher = more signal.
Assay [6] addresses Pro-neuregulin-1, membrane-bound isoform (Homo sapiens) (UniProt Q02297). Kind of assay: small molecules binding neuregulin-1 protein – biochemical, small-molecule microarray, fluorescence 635/667, psychiatric disease protein project, primary screen (AID 1075).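 Further: score combines 667 nm spot fluorescence with signal to noise.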 The settings on record: NRG1 binding, 635 nm fluorescence, higher = more signal.
Assay [7] concerns Neuregulin-1 EGF-like domain. Kind of assay: small molecules binding NRG1 EGF domain – biochemical, small-molecule microarray, 635 nm fluorescence, primary screen (AID 1081).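 Further: binding of the protein to compounds printed on small-molecule microarray slides.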 The conditions noted are these: higher = more signal.
Assay [8] can be described thus: FRG1 expression reporter modulators in myotubes – cell-based, C2C12 myotubes, firefly/Renilla luciferase, luminescence, FRG1 inhibition for FSHD, primary screen (AID 1084). The conditions noted are these: FRG1 promoter luciferase, higher = more signal, called active from +8 up or from −8 down.
The nature of assay [9]: small molecules captured by biotinylated probe aFST – biochemical, small-molecule microarray, fluorescence 635/667, stem cell growth factor project, primary screen (AID 1086).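 Further: score merges 667 nm fluorescence with signal-to-noise of each printed compound spot.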 The settings on record: higher = more signal.
Assay [10] can be described thus: binders of probe aHhip on microarray, primary screen, stem cell growth factor project, biochemical, small-molecule microarray, fluorescence 635/667 (AID 1087).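 Further: score merges spot fluorescence at 667nm with spot signal to noise ratio.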 The conditions noted are these: higher = more signal.
In assay [11] the test system is PRMT1 (protein arginine N-methyltransferase 1). Kind of assay: small molecules binding arginine methyltransferase PRMT1 – biochemical, small-molecule microarray, 635 nm fluorescence, primary screen (AID 1088).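 Further: binding of Prmt1 protein to compounds spotted on small-molecule microarray slides.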 The settings on record: higher = more signal.
Assay [12] can be described thus: growth effects on S. cerevisiae YJM789 – YJM789 clinical isolate, OD600, 24 h, basal, primary screen (AID 1089).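 Further: growth of clinical yeast isolate S. cerevisiae YJM 789 seeded 1000 cells per well; test concentration not given here.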 The conditions noted are these: higher = more signal, called active from +8 up or from −8 down.
Assay [13] can be described thus: S. pombe growth modifiers, basal conditions – strain 972, OD600, 24 h, no modulator, primary screen (AID 1090).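 Further: basal condition with compound alone and no growth modifier present; test concentration not given here.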 The conditions noted are these: S. pombe 972 growth, higher = more signal, called active from +8 up or from −8 down.
Assay [14] in a line: budding yeast growth modifiers under rapamycin – strain BY4716, OD600, 96 h, primary screen (AID 1091). Further: test concentration not given here. The conditions noted are these: S. cerevisiae BY4716 + rapamycin, higher = more signal, called active from +8 up or from −8 down.
Assay [15] concerns the target Torsin-1A-interacting protein 2 (Homo sapiens) (UniProt Q8NFQ8). Kind of assay: small molecules binding lysate-expressed LULL1 – cell lysate, human LULL1 lysate, 635/667 nm fluorescence, primary screen (AID 1092).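 Further: score merges per-feature 667 nm fluorescence with signal-to-noise.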 The settings on record: small-molecule microarray, hLULL1 lysate binding, 635 nm fluorescence; higher = more signal.
The nature of assay [16]: optical density change of DRC41 E. coli – strain DRC41, OD650, 24 h, E. coli filamentation project, primary screen (AID 1093).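 Further: MC1000 strain lacking acrAB efflux and sulA so SOS filamentation is blocked; test concentration not given here.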 The settings on record: E. coli DRC41 growth, higher = more signal, called active from +8 up or from −8 down.
Assay [17] is described as follows: probe aLefty2 binding to arrayed compounds – biochemical, biotinylated probe, 635/667 nm fluorescence, primary screen (AID 1094).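 Further: score merges spot fluorescence near 667 nm with spot signal-to-noise ratio.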 The conditions noted are these: small-molecule microarray, higher = more signal.
The test system of assay [18] is Noggin (protein binding on small-molecule microarray). Kind of assay: small molecules binding Noggin protein – biochemical, 635/667 nm fluorescence, primary screen (AID 1095).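 Further: score merges 667 nm feature fluorescence with signal to noise over triplicate slides.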 The conditions noted are these: 635 nm fluorescence, higher = more signal.
Assay [19] deals with Neurogenic locus notch homolog protein 3 (Homo sapiens) (UniProt Q9UM47). Kind of assay: small molecules binding NOTCH3 protein – biochemical, 635/667 nm fluorescence, primary screen (AID 1096). The conditions noted are these: small-molecule microarray, 635 nm fluorescence, higher = more signal.
Assay [20] is described as follows: probe aEGFR binding to arrayed compounds – biochemical, biotinylated probe, 635/667 nm fluorescence, primary screen (AID 1097).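 Further: probe is a biotinylated anti-EGFR antibody binding compounds printed on slides; score combines fluorescence near 667 nm and signal to noise of each spot.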 The settings on record: small-molecule microarray, higher = more signal.

Active and inactive are the calls of the source.

Chain of Neurogenic locus notch homolog protein 2 (Homo sapiens) (Q04721 whole entry, looked up, canonical isoform): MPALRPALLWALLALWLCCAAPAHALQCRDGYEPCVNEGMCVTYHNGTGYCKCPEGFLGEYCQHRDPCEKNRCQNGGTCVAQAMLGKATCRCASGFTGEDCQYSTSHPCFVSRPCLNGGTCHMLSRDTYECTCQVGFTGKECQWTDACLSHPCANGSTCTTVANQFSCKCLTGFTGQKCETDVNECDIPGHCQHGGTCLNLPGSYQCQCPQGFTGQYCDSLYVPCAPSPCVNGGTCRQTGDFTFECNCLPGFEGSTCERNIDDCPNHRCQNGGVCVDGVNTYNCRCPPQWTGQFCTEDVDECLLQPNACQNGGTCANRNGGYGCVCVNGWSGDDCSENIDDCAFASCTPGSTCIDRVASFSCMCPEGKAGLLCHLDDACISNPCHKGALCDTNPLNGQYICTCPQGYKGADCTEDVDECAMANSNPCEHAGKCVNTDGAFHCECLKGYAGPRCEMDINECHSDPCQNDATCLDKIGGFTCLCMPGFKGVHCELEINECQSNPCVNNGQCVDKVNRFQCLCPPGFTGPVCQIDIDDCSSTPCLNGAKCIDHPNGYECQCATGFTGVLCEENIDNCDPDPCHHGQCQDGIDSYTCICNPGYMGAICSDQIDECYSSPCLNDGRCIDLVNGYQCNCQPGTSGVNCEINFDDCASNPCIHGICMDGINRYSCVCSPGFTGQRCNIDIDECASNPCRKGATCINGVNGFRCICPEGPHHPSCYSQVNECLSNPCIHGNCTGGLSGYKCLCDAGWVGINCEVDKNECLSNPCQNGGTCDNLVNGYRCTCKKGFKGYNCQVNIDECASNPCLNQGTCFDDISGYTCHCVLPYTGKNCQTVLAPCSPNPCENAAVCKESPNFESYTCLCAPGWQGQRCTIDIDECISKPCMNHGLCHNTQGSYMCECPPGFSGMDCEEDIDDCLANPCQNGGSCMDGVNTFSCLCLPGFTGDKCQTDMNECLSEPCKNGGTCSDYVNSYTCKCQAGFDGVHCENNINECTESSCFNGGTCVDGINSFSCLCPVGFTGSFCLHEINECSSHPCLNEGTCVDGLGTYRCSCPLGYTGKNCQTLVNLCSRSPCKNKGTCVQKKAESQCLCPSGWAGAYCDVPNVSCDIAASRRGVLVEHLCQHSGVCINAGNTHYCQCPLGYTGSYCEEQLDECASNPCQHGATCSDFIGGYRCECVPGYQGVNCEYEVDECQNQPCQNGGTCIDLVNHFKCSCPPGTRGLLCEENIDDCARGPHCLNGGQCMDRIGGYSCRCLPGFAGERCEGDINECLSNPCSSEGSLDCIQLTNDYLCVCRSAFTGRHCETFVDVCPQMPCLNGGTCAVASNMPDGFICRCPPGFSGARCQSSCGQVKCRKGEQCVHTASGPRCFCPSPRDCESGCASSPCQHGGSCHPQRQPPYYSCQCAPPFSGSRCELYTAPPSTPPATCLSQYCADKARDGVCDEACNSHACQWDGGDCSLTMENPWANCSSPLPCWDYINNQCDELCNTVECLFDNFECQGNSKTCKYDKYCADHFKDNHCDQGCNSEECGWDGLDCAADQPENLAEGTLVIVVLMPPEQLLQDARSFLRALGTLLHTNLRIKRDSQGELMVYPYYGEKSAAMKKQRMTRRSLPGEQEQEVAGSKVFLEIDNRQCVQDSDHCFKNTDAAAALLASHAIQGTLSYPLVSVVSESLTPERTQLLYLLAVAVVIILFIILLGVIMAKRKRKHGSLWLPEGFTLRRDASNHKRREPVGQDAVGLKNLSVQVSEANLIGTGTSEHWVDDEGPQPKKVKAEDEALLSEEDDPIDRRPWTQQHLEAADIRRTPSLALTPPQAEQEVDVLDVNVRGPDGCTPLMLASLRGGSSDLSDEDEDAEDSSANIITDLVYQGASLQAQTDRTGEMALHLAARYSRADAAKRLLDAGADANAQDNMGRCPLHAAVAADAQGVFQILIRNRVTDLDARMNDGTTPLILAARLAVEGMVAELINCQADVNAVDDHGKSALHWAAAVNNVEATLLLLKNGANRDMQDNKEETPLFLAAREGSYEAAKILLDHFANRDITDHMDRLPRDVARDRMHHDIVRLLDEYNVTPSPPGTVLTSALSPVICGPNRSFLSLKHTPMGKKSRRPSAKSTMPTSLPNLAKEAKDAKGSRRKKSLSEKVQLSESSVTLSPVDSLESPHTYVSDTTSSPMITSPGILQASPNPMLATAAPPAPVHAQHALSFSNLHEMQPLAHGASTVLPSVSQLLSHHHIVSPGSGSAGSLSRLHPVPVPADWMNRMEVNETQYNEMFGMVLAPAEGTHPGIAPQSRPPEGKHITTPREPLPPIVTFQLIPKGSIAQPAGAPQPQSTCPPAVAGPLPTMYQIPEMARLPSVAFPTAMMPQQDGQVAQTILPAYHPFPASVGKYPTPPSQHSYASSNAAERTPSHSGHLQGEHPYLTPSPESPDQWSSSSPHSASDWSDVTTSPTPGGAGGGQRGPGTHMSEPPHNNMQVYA
Chain of Torsin-1A-interacting protein 2 (Homo sapiens) (Q8NFQ8 whole entry, looked up): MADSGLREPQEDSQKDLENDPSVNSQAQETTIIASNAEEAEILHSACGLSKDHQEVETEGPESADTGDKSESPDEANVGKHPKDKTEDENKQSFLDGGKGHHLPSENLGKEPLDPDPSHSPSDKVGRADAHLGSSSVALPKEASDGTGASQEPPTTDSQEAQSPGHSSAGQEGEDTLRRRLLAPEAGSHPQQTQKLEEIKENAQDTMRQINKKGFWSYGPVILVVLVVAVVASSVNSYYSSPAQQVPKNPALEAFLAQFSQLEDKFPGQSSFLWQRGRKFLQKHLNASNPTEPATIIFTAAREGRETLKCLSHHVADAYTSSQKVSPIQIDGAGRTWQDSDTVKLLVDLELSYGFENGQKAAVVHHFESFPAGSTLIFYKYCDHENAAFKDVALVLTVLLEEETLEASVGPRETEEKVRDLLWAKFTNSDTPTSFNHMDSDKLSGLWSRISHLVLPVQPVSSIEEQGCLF
Chain of Pro-neuregulin-1, membrane-bound isoform (Homo sapiens) (Q02297 whole entry, looked up, the tested form may be a part, canonical isoform): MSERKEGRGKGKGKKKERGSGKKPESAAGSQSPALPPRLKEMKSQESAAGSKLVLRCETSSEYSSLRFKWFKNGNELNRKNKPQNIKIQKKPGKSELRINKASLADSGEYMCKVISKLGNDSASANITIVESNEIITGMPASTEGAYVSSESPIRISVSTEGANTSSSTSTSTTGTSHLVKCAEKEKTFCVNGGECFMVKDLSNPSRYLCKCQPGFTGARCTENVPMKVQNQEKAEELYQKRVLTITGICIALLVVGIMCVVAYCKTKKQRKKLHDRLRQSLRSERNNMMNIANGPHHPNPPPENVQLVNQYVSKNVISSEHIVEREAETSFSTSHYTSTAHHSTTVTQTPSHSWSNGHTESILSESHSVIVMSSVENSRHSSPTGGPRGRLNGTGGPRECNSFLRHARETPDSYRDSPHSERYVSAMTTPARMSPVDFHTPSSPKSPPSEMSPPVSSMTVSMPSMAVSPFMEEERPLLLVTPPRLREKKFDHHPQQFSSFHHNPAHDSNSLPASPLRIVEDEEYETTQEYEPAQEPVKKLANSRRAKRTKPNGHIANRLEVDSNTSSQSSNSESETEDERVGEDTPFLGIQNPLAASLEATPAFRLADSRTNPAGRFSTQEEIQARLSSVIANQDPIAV

Take `O=C1O[C@H](c2ccccc2)[C@H](c2ccccc2)N2[C@H]1[C@@H](C(=O)Nc1nc3ccccc3s1)[C@]1(C(=O)Nc3ccc(C#CCCO)cc31)[C@H]2c1ccccc1OCCO`: the composite z-score in assay [1] was -0.246; in [2], 1.25; in assay [3], -0.038; in [4], 0.502; in assay [5], 1.35; in [6], 1.69. In addition, the composite z-score in [7] is 1.06; in [9] it was 0.599; in assay [10], 0.0757; in assay [11], 1.47; in [15] it was 2.85; in [17], 0.0459. Moreover, the composite z-score in [18] came to 0.244; in assay [19], 0.912; in assay [20], 0.0381. For the same compound, the z-score in assay [8] was -1.51 (inactive); in [12], 0.764 (inactive); in [13] it was -1.98 (inactive); in [14], 2.62 (inactive); in assay [16], 2.96 (inactive).
For `COCCCNC(=O)[C@@]1(Cc2ccccc2CN=[N+]=[N-])COC(c2ccc(OCCCO)cc2)=N1`, the composite z-score is 1.14 in [1]; 1.3 in assay [2]; 0.302 in assay [3]; 1.07 in assay [4]; 1.28 in assay [5]; 1.84 in assay [6]. The composite z-score in assay [7] was 1.28; in [9], 0.934; in assay [10], -0.277; in assay [11], 1.54; in assay [15] it was 3.17; in assay [17] it was 0.374. Moreover, the composite z-score in assay [18] is -0.434; in assay [19], 0.964; in [20], 0.294. Also, the z-score in assay [8] is -2.53 (inactive); in assay [12], 1.14 (inactive); in [13] it was -2.56 (inactive); in assay [14], 0.0898 (inactive); in [16] it was 2.36 (inactive).
For the compound `C[N+](C)(C)CCCC[C@@H]1NC(=O)[C@@H]2C[C@H](C(=O)NCCCCCNC(=O)CS)[C@H](c3ccc(O)cc3)N2C1=O`, the composite z-score in [1] was 0.152; in assay [2] it was 0.338; in assay [3], -0.14; in assay [4], -1.01; in assay [5] it was -1.26; in [6], 1.94. The composite z-score in [7] is 1.23; in assay [9], -0.288; in assay [10], 0.0274; in assay [11], 1.08; in [15] it was 2.1; in [17] it was -0.188. The composite z-score in [18] was 1.39; in assay [19], 0.322; in assay [20], -0.149. For the same compound, the z-score in [8] is 1.26 (inactive); in [12], -1.44 (inactive); in assay [13] it was -1.73 (inactive); in assay [14], -0.905 (inactive); in assay [16], 1.39 (inactive).
Turning to `O=C(NCc1ccccc1)[C@@H]1c2ccccc2C(=O)N(Cc2ccccc2Cl)[C@H]1c1ccc(CO)cc1`, the composite z-score turned out to be 0.389 in assay [1]; 0.658 in assay [2]; 0.0139 in assay [3]; 0.124 in [4]; 1.21 in assay [5]; 0.887 in assay [6]. For the same compound, the composite z-score in assay [7] was found to be 1.25; in [9], 0.893; in [10], 0.0623; in assay [11], 1.41; in [15], 2.69; in assay [17] it was 0.054. Moreover, the composite z-score in [18] turned out to be 1.17; in [19], 1.05; in assay [20] it was 0.103. The z-score in [8] was -2.93 (inactive); in assay [12], -0.21 (inactive); in [13], -1.82 (inactive); in assay [14] it was -1.49 (inactive); in assay [16], 2.1 (inactive).
For `COC(=O)c1c2oc(c1C(=O)OC)C(=O)N[C@@H](C(C)C)Cn1nncc1C1(CCCCC1)NC(=O)N[C@H](CO)CC2`, the composite z-score was -0.07 in assay [1]; 0.178 in assay [2]; -0.129 in assay [3]; 0.147 in assay [4]; -0.294 in [5]; 0.969 in assay [6]. Further, the composite z-score in assay [7] was 0.625; in assay [9], -0.103; in assay [10], 0.0373; in assay [11], -0.143; in [15] it was 2.02; in assay [17], -0.208. For the same compound, the composite z-score was -0.494 in assay [18], -0.373 in assay [19] and -0.144 in assay [20]. Besides, the z-score was -0.993 (inactive) in assay [8]; 0.0957 (inactive) in [12]; -0.99 (inactive) in [13]; -0.787 (inactive) in [14]; 2.28 (inactive) in assay [16].

The values are drawn from PubChem BioAssay.
